PolyA inh: polyadenylation inhibitors in yeast reporter cells, primary screen, luminescence, S. cerevisiae. S. cerevisiae SKY197-pL101 polyadenylation reporter, beta-gal luminescence; efflux-impaired pdr1/pdr3 knockout yeast; score 100 = 6 SD above DMSO. activity score, % at 12 µM. actives 0.02% (n = 300,000). AID 1875, 2009;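 active means lowest replicate activity score at least 50, where 100 means six control SD above control mean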;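 further: yeast exposed to compound for 9 h at 30 °C; higher score means more reporter readthrough which indicates perturbed polyadenylation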
NALP1 inh: NALP1 inflammasome inhibitors in reconstituted yeast, colorimetric, S. cerevisiae, triplicate retest | S. cerevisiae NALP1/ASC/caspase-1 growth, X-gal OD620, 72 h | inhibition, % at 10 µM | actives 0.61% (n = 280,000) | AID 2071, 2009; in the data active means inhibition mostly above about 24%, no sharp cut-off; inactive means mostly below about 32%
ZTA counter: blocks Epstein-Barr virus ZTA, an EBNA-1 counter-screen; P03206; ZTA-DNA binding, fluorescence polarization; inhibition, % at 11 µM; actives 0.15% (n = 320,000); AID 2234; in the data active means inhibition above about 33%
Target sequence (P03206 whole entry, looked up): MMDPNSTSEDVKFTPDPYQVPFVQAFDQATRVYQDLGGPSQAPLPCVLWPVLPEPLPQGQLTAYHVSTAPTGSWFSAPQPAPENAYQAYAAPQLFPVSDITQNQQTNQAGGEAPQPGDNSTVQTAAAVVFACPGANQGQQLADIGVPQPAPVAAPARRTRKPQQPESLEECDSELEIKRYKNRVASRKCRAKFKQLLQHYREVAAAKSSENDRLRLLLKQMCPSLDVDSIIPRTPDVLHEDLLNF
EBNA-1 inh: EBNA-1 DNA-binding inhibitors, primary screen, biochemical, fluorescence polarization | inhibition, % at 14.8 µM | actives 0.34% (n = 300,000); in the data active means inhibition above about 28%
dFosB act: activators of delta FosB homodimer, primary screen, biochemical, fluorescence polarization, TAMRA-CDK5 oligo, single point; activation, % at 25 µM; purified delta FosB; percent of positive-control signal above neutral wells; actives 0.99% (n = 340,000); Protein FosB (Mus musculus), P13346;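 active means mean activation above about 17%, with every replicate also reaching it, limit read from the data, passing the limit was not always enough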
Target sequence (P13346 whole entry, looked up): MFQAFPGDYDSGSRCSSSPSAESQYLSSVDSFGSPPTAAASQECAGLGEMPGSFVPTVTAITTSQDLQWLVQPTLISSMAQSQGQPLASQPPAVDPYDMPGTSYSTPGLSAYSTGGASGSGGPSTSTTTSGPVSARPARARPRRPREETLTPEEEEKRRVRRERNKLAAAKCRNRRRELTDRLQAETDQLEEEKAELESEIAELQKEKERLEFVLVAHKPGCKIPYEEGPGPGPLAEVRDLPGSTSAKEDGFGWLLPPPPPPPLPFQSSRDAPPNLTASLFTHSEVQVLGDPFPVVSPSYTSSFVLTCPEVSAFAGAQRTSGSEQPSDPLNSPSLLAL
NALP3 yeast inh: NALP3 inflammasome inhibitors in reconstituted yeast, primary screen, luminescence, uHTS | inhibition, % at 10 µM | actives 0.39% (n = 330,000) | Yeast reconstituted NLRP3/ASC/caspase-1, beta-gal luminescence, 24 h | AID 2825, 2010;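 active means inhibition of 50% or more; inactive means inhibition below 50%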
EBNA-1 confirm: EBNA-1 DNA-binding inhibitors, retest, confirmation, biochemical, fluorescence polarization, triplicate; actives 35% (n = 830); Recombinant EBNA-1 DBD, Cy5-DNA fluorescence polarization; shares compounds with EBNA-1 inh; inhibition, % at 14.8 µM;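 active means mean inhibition across replicates above a set limit taken from the earlier primary screen, cut at about 28% in these data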
ZTA DNA inh trip: EBV Zta DNA binding inhibitors, counter-screen for EBNA-1 inhibitor project, biochemical, fluorescence polarization, triplicate | 830 tested, under 10 active | Zta-ZRE DNA binding, Cy5 fluorescence polarization | inhibition, % at 11.1 µM | shares compounds with EBNA-1 inh;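 active means mean inhibition over triplicates above a set limit taken from the primary EBNA-1 screen, cut at about 37% in these data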;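 further: purified full length Zta protein with Cy5 labeled ZRE DNA probe; inhibitors lower polarization by freeing the labeled DNA probe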
Hits are given with their value; 0 = inactive; - = no result shown; + = active, no number. Hits are enriched below; roughly 2.2% of the tested compounds scored in any of these assays.

SMILES | PolyA inh | NALP1 inh | ZTA counter | EBNA-1 inh | dFosB act | NALP3 yeast inh | others
CCOc1ccc(Nc2nnc(SCc3nc4ccccc4c(=O)[nH]3)s2)cc1 | 0 | - | 0 | 37.9 | 0 | 0 | EBNA-1 confirm=51.9;ZTA DNA inh trip=0
CCOc1ncccc1C(=O)OCC(=O)Nc1ccc(C(N)=O)cc1 | 0 | 0 | 0 | + | 0 | 0 | EBNA-1 confirm=0;ZTA DNA inh trip=0
O=C(COC(=O)c1ccccc1NCCO)NCCC1=CCCCC1 | 0 | - | 0 | 0 | 0 | 0
O=C(NC(=S)Nn1cnc2c(cnn2-c2ccccc2)c1=O)c1ccc(Cl)cc1 | 0 | 0 | 0 | 0 | 0 | 0
CCN(CC)c1ccc(NC(=O)c2cccnc2)c(C)c1 | 0 | 0 | 0 | 0 | 0 | 0
COc1ccc(NC(=O)c2cc(-c3cccnc3)nc3c(C)c(C)ccc23)c(OC)c1 | 0 | 0 | 0 | 33.2 | 0 | 0 | EBNA-1 confirm=0;ZTA DNA inh trip=0
CCOc1ccc(-c2c(C(=O)N/N=C/c3ccoc3)nnn2-c2nonc2N)cc1 | 0 | 0 | 0 | 0 | 0 | 0
CC(/C=C1\SC(=S)N(CCC(=O)Nc2ccc(O)cc2)C1=O)=C\c1ccccc1 | 0 | 0 | 0 | 34 | 23 | 0 | EBNA-1 confirm=0;ZTA DNA inh trip=0
CC(C)CC(=O)/C(=C/c1ccc(N(C)C)cc1)n1cncn1 | 0 | 0 | 0 | 0 | 0 | 0
O=C(NCc1ccccc1F)C1CCCN1C(=O)Nc1ccc(F)cc1 (centres undefined) | 0 | 0 | 0 | 0 | 0 | 0
COc1ccccc1NS(=O)(=O)c1cc(NC(=O)c2ccc3ccccc3n2)ccc1Cl | 0 | 0 | 0 | 51.6 | 0 | 0 | EBNA-1 confirm=0;ZTA DNA inh trip=0
CCOC(=O)c1sc(NC(=O)COc2ccc3c(c2)OCO3)nc1C | 0 | 0 | 0 | 64.8 | 0 | 0 | EBNA-1 confirm=124.1;ZTA DNA inh trip=0
CCC1(CC)NC(=O)N(CC(=O)Nc2ccc(S(=O)(=O)N3CCOCC3)cc2)C1=O | 0 | 0 | 0 | 0 | 0 | 0
CC(=O)c1cccc(NC(=O)c2ccc(-c3ccccc3[N+](=O)[O-])o2)c1 | 0 | 0 | 0 | 36 | 0 | 0 | EBNA-1 confirm=0;ZTA DNA inh trip=0
O=C(Oc1ccccc1)c1ccc2c(c1)C(=O)N(Cc1ccncc1)C2=O | 0 | 0 | 0 | 0 | 0 | 0
Cc1cccc2c1ncc1c(=O)n(-c3ccccc3)[nH]c12 | 0 | 0 | 0 | 0 | 0 | 0
COc1ccc(C(=O)NC(=S)N(C)Cc2ccccc2)cc1Br | 0 | 0 | 0 | 45 | 0 | 0 | EBNA-1 confirm=0;ZTA DNA inh trip=0
Cc1cc(O)c(C(C[N+](=O)[O-])c2ccc(Cl)cc2)c(=O)o1 (centres undefined) | 0 | 0 | 0 | 0 | 0 | 0
O=C(c1cccc(NC2=NC3CS(=O)(=O)CC3S2)c1)N1CCN(c2cccc(Cl)c2)CC1 (centres undefined) | 0 | 0 | 0 | 0 | 0 | 0
Cc1ccc(/C=C2\SC(=S)N(CCC(=O)NNC(=O)c3ccc(O)cc3)C2=O)cc1 | 0 | 0 | 0 | 29 | 144 | 0 | EBNA-1 confirm=57;ZTA DNA inh trip=0
CCc1sc(C(=O)Nc2ncccc2C)cc1C | 0 | 0 | 0 | 0 | 0 | 0
Cc1cc(C)cc(OCC(=O)NCCc2nc3ccccc3[nH]2)c1 | 0 | 0 | 0 | 0 | 0 | 0
NC(=O)c1cc[n+](CC2=C(C(=O)O)N3C(=O)[C@@H](NC(=O)C(c4ccccc4)S(=O)(=O)[O-])[C@H]3SC2)cc1 (some centres undefined) | 0 | 0 | 35.0 | 0 | 0 | 0
COc1cc(CNC2CCCCCCC2)cc(Cl)c1OC | 0 | 0 | 0 | 89.9 | 0 | 0 | EBNA-1 confirm=0;ZTA DNA inh trip=0
O=S(=O)(NCCSCc1ccc(Cl)cc1Cl)c1ccc2c(c1)OCCO2 | 0 | 0 | 0 | 0 | 0 | 0
SMILES | PolyA inh | NALP1 inh | ZTA counter | EBNA-1 inh | dFosB act | NALP3 yeast inh | others
Cc1ccc(S(=O)(=O)NC(=O)NCc2ccc3c(c2)OCO3)cc1 | 0 | 0 | 0 | 0 | 0 | 0
Cc1ccc2nc3c(c(C(=O)OC4CCOC4=O)c2c1)CCCC3 (centres undefined) | 0 | 0 | 0 | 29.5 | 0 | 0 | EBNA-1 confirm=0;ZTA DNA inh trip=0
O=C(Nc1ccc2c(c1)CCC2)c1cc(=O)[nH]c2ccccc12 | 0 | 0 | 0 | 51 | 0 | 0 | EBNA-1 confirm=29;ZTA DNA inh trip=0
CC(C)CC1(C)NC(=O)N(Cc2cc([N+](=O)[O-])cc3c2OCOC3)C1=O (centres undefined) | 0 | 23.3 | 0 | 0 | 0 | 0
Cc1cc(C(=O)N/N=C/c2ccc(-c3cccc(Cl)c3Cl)o2)n[nH]1 | 0 | 0 | 0 | 0 | 0 | 0
COc1cc(Cn2c(N)c(C#N)c3nc4ccccc4nc32)cc(OC)c1 | 0 | 0 | 0 | 92.5 | 0 | 0 | EBNA-1 confirm=0;ZTA DNA inh trip=0
COc1cc2nc(NC(=O)c3ccccc3)[nH]c(=O)c2cc1OC | 0 | 0 | 0 | 0 | 0 | 0
O=C(NCCCN1CCN(CCCNC(=O)c2ccc3c(c2)OCO3)CC1)c1ccc2c(c1)OCO2 | 0 | 28 | 0 | 0 | 0 | 0
CC(=O)Nc1ccc(S(=O)(=O)NC2CC(=O)N(c3ccc(C)cc3)C2)cc1 (centres undefined) | 0 | - | 0 | 0 | 0 | 0
CCCCNS(=O)(=O)c1ccc(Br)cc1N1CCC[C@H]1CO | - | - | - | - | 0 | -
Cc1cc(N2CCOCC2)ccc1/C=C1\NC(=O)N(CC(=O)Nc2ccccc2C)C1=O | 0 | 0 | 0 | 41.5 | 0 | 0 | EBNA-1 confirm=0;ZTA DNA inh trip=0
CC(=O)c1sc(NC(=O)COc2ccc(Br)cc2)nc1C | 0 | 0 | 0 | 42.7 | 0 | 0 | EBNA-1 confirm=0;ZTA DNA inh trip=0
CCOc1ncccc1C(=O)NCCc1ccc(Cl)cc1 | 0 | 0 | 0 | 0 | 0 | 0
COC(=O)c1ccc2c(=O)n(CCCCCC(=O)NCc3ccc4c(c3)OCO4)c(=O)[nH]c2c1 | 0 | 0 | 0 | 63 | 0 | 0 | EBNA-1 confirm=0;ZTA DNA inh trip=0
CN(C)S(=O)(=O)c1ccc(NC(=O)CN2CCOCC2)cc1 | 0 | - | 0 | 0 | 0 | 0
O=C1c2ccccc2C(=O)N1CCCCN(C(=O)c1cc2ccccc2oc1=O)c1ccc(Cl)cc1 | 0 | 0 | 0 | 36.6 | 0 | 0 | EBNA-1 confirm=0;ZTA DNA inh trip=0
Cc1cccc(NC(=O)CN2C(=O)N/C(=C\c3ccc(N4CCOCC4)cc3)C2=O)c1 | 0 | 0 | 0 | 34.1 | 0 | 0 | EBNA-1 confirm=0;ZTA DNA inh trip=0
COc1ccccc1CNC(=O)c1cc2ccccc2o1 | 0 | 0 | 0 | 0 | 0 | 0
CCC(C)NC(=O)c1ccc([N+](=O)[O-])c(Cl)c1 (centres undefined) | 0 | 0 | 0 | 27.5 | 0 | 0 | EBNA-1 confirm=0;ZTA DNA inh trip=0
Cc1ccccc1OCCC(=O)OCC(=O)Nc1c(F)cccc1F | 0 | - | 0 | 0 | 0 | 0
CN(Cc1cccnc1)C(=O)c1cc(COc2ccc3c(c2)CCCC3)on1 | 0 | 0 | 0 | 0 | 0 | 0
COCCCC1CCN(Cc2cn[nH]c2-c2cc(OC)c(OC)c(OC)c2)CC1 | 0 | 26.4 | 0 | 0 | 0 | 0
CC(=O)n1cc(CO)c2ccccc21 | 0 | 0 | 0 | 0 | 0 | 0
CCOc1ccccc1-c1cc(C(=O)N/N=C/c2ccc3c(c2)OCO3)c2ccccc2n1 | - | 0 | - | - | 0 | -
